For 17 compounds, Potency and outcome results are on record in PubChem BioAssay (Tox21).

Several values for one entry are separate records, joined by “and”; a condition that tells them apart may be missing. Equal entries are not always repeated. Results filed as inconclusive are left out. The source holds several records for some structures; these can differ, active in one and inactive in another. Activity calls are given as the source filed them. Unless noted, calls come from the whole dose curve; as a rule, active = well fitted curve in the direction sought with a large enough effect in the repeat runs; inconclusive = weak or mixed curves; inactive = no such curve, though single readings can be large; an effect the other way counts as inactive or inconclusive.

Assay [1] addresses Progesterone receptor (Homo sapiens) (UniProt P06401). The experiment in a line: qHTS assay to identify small molecule agonists of the progesterone receptor (PR) signaling pathway (AID 1346784; calls by dose curve; note: nearly all actives have a fitted effect of over 30% in size; note: potency is the fitted concentration of half-maximal effect). The conditions noted are these: PR-UAS-bla HEK293T, beta-lactamase FRET ratio, 16 h; series mostly up to 92.4 µM. The gist of the method: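 Using charcoal-stripped serum (2%) to limit endogenous steroids, PR-UAS-bla HEK 293T cells received compounds for 16 hr at 37C after 6 hr plating; beta-lactamase FRET fluorescence was recorded following 2 hr substrate loading at room temperature.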

Assay [2] shares this target. As to the kind of experiment: qHTS assay to identify small molecule antagonists of the progesterone receptor (PR) signaling pathway (AID 1346795; active = well fitted inhibition curve with a large enough effect in the signal ratio in the repeat runs, not every such curve was filed as active; the % refers to the signal ratio; note: potency is the fitted concentration of half-maximal effect). The conditions noted are these: PR-UAS-bla HEK293T, beta-lactamase FRET ratio, 16 h; series mostly up to 92.4 µM. The method, boiled down: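 Inhibition of R5020-induced (1 nM final) beta-lactamase reporter signal in PR-UAS-bla HEK293T cells was scored by FRET fluorescence after overnight (16 hr) compound treatment.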

A short description of assay [3]: qHTS assay to identify small molecule antagonists of the progesterone receptor (PR) signaling pathway - cell viability counter screen (AID 1346798). Note: nearly all actives have a fitted effect of over 50% in size. Note: potency is the fitted concentration of half-maximal effect. The conditions noted are these: PR-UAS-bla HEK293T viability, CellTiter-Glo luminescence, 16 h; series mostly up to 92.4 µM. The gist of the method:
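ATP content as viability readout: CellTiter-Glo luminescence, 30 min room temperature, in PR-UAS-bla HEK293T cells after 16 hr compound/R5020 treatment at 37C and 5% CO2.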
In general terms: qHTS replaces the single test concentration by a dilution series.

A short description of assay [4]: qHTS assay to identify small molecule agonists of the TGF-beta/Smad signaling pathway - cell viability counter screen (AID 1346829). Note: nearly all actives have a fitted effect of over 45% in size. Note: potency is the fitted concentration of half-maximal effect. Conditions: SBE-bla HEK293T viability, CellTiter-Glo luminescence, 5 h; series mostly up to 76.8 µM. The gist of the method: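 Tox21 qHTS format: SBE-bla HEK 293T cells treated with DMSO-dissolved compounds for 5 hr; CellTiter-Glo luminescence after 30 min at room temperature.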

The nature of assay [5]: qHTS assay to identify small molecule agonists of the TGF-beta/Smad signaling pathway (AID 1346859; active = well fitted activation curve with a large enough effect in the signal ratio in the repeat runs, not every such curve was filed as active; the % refers to the signal ratio). Conditions: SBE-bla HEK293T, TGF-beta/Smad beta-lactamase reporter, 5 h; series mostly up to 76.8 µM. The method, boiled down:
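Stable Smad binding element-beta-lactamase HEK 293T cells; 5 hr compound exposure at 37 C under 5% CO2; 2 hr room-temperature substrate step; fluorescence excited at 405 nm, collected at 460 nm and 530 nm.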

Assay [6] in a line: Human pregnane X receptor (PXR) small molecule agonists, qHTS cell viability counter screen (AID 1346977). Note: nearly all actives have a fitted effect of over 50% in size. Note: potency is the fitted concentration of half-maximal effect. Conditions: PXR-Luc HepG2 viability, CellTiter-Fluor, 24 h; series mostly up to 92.4 µM. The gist of the method:
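Readout is CellTiter-Fluor fluorescence from PXR-Luc HepG2 cells. Plated cells rested 5hr, then were treated with compounds for 24hr at 37C and 5% CO2, with reagent present during the last hour.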

The nature of assay [7]: qHTS assay to identify small molecule antagonists of the TGF-beta/Smad signaling pathway - cell viability counter screen (AID 1346824). Note: nearly all actives have a fitted effect of over 50% in size. The conditions noted are these: SBE-bla HEK293T viability, CellTiter-Glo luminescence; series mostly up to 76.8 µM. The gist of the method: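 SBE-bla HEK 293T cells were plated overnight at 37 C, then given compounds in DMSO plus TGF-beta1 (added as 0.25 ng/mL solution) for 5 hr. After the bla read, CellTiter-Glo was added to the same wells and luminescence read after 30 min at room temperature.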

For assay [8], the target named is Thyrotropin-releasing hormone receptor (Homo sapiens) (UniProt P34981). The experiment in a line: qHTS assay to identify small molecule antagonists of the thyrotropin-releasing hormone receptor (TRHR) signaling pathway (AID 1346877; active = well fitted inhibition curve with a large enough effect in the repeat runs, not every such curve was filed as active). The conditions noted are these: TRHR-HEK293, TRH-induced calcium fluorescence, antagonist mode; series mostly up to 51.3 µM. The method, boiled down:
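Calcium signal in dye-loaded TRHR/HEK293 cells; compounds added 5 min before TRH (1 nM final); fluorescence monitored 3 min at 1 s steps.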

Assay [9] has the same target. The experiment in a line: qHTS assay to identify small molecule agonists of the thyrotropin-releasing hormone receptor (TRHR) signaling pathway (AID 1346891; calls by dose curve; note: potency is the fitted concentration of half-maximal effect;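 for activation: HEK293 cells expressing TRHR with calcium dye readout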). The conditions noted are these: TRHR-HEK293 calcium fluorescence, agonist mode; series mostly up to 57.6 µM. The method, boiled down:
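In 1536-format, 1500 TRHR-Hek293 cells per well grew 18 h, took up calcium dye for 2 h at 37 °C, received compound, and were read kinetically; 15-point titrations, triplicates.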

Assay [10] can be described thus: qHTS assay to identify small molecule agonists of the progesterone receptor (PR) signaling pathway - cell viability counter screen (AID 1346799; calls by dose curve; note: nearly all actives have a fitted effect of over 45% in size; note: potency is the fitted concentration of half-maximal effect). The conditions noted are these: PR-UAS-bla HEK293T viability, CellTiter-Glo luminescence, 16 h; series mostly up to 92.4 µM. The gist of the method:
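Cytotoxicity in PR-bla HEK293T cells: 16 h compound, 37C; CellTiter-Glo added post-FRET read; luminescence after 30 min RT.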

Thyrotropin-releasing hormone receptor (Homo sapiens), sequence (P34981 whole entry, looked up): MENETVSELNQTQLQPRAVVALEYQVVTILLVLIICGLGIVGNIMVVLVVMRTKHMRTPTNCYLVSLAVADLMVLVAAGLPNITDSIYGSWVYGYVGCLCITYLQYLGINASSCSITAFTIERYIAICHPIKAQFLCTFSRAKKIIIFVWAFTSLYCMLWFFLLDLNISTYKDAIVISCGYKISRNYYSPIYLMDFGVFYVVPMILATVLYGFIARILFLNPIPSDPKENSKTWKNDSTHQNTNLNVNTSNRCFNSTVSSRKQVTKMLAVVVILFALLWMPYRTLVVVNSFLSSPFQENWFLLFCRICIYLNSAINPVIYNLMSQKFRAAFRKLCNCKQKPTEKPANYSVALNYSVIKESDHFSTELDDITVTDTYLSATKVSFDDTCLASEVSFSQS
Progesterone receptor (Homo sapiens), sequence (P06401 whole entry, looked up): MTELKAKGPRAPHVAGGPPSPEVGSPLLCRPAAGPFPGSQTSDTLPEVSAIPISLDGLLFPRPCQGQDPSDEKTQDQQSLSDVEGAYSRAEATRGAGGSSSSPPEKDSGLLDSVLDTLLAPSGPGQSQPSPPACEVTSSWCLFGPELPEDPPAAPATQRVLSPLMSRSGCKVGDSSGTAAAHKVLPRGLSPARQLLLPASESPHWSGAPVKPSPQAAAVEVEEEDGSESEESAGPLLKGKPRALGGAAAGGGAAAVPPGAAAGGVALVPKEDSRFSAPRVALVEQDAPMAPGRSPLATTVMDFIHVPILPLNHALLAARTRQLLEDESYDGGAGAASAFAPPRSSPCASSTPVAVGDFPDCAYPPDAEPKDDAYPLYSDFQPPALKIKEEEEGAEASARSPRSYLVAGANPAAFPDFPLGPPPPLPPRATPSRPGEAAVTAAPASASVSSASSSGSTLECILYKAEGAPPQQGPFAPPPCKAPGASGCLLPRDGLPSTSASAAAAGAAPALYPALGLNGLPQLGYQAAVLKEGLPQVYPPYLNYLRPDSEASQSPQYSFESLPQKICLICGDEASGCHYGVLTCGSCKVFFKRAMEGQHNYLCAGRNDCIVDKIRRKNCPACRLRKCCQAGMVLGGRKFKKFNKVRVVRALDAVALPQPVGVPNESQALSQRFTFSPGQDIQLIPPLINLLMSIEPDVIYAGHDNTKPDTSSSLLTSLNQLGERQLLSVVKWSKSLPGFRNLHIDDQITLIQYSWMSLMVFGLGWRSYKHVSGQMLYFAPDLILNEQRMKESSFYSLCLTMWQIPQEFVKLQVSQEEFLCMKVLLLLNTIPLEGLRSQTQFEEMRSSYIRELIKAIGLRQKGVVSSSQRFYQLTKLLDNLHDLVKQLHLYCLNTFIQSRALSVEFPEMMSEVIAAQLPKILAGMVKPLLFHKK

For `CC(=O)O.CC(=O)O.CC(=O)O.CC(=O)O.CC(=O)O.CC(=O)O.CC(=O)O.O.O.[Cr].[Cr].[Cr]`, the Potency entry in assay [1], in [2], in [3], in [4] and in assay [6] was “inactive” throughout. In addition, in [5], the outcome was inactive.
With `Nc1nc(N)nc(Cl)n1`, the Potency result in assay [1], in assay [2], in assay [3], in [7], in [4] and in assay [8] was “inactive” in each case. Moreover, the Potency entry in [9] and in assay [6] was “inactive” in each case. Moreover, in assay [5], the outcome was inactive.
Consider `CCCCCCCCCCCCCCn1cc[n+](C)c1`, for which the Potency entry in assay [1] and in [2] was “inactive” in each case. Also, the Potency in assay [10] is 30.7 µM (active) and 42.8 µM (active) and inactive; in assay [4], 49.1 µM (active) and 38.5 µM (active) and inactive; in [6], 12.2 µM (active) and 27 µM (active). For the same compound, the call in assay [5] was inactive.
`C[C@]12CC[C@H]3[C@@H](CCC4=CC(=O)CC[C@@H]43)[C@@H]1CC[C@@H]2OC(=O)CCc1ccco1`: the Potency in assay [1] was 0.841 µM (active). Moreover, the Potency result in [2], in assay [3], in assay [7], in assay [4], in assay [8] and in assay [9] was “inactive” throughout. The Potency result in assay [6] is “inactive”. Also, the call in [5] was inactive.
In the case of `BrCCCBr`, the Potency result in assay [1], in assay [2], in assay [3], in assay [7], in assay [8] and in assay [9] was “inactive” throughout. Besides, in assay [6], the Potency result is “inactive”. In addition, in [5], the compound was called inactive.
Turning to `CNC(C)(C)Cc1ccccc1`, the Potency result in assay [1], in assay [2], in assay [3], in assay [7], in assay [4] and in assay [6] was “inactive” throughout. Besides, the outcome in assay [5] was inactive.
Consider `CO/N=C(\C(=O)OC)c1ccccc1CO/N=C(\C)c1cccc(C(F)(F)F)c1`, for which the Potency result in [1], in assay [3], in assay [8] and in [9] was “inactive” each time. Further, in [2], the Potency is 6.86 µM (active). Moreover, the call in assay [5] was inactive.
For `CCC1(CC)C(=O)N=C(O)NC1=O`, the Potency result in [1], in assay [2], in assay [3], in assay [4], in assay [8] and in [9] was “inactive” each time. In [6], the Potency result is “inactive”. In assay [5], the outcome was inactive.
For `S=C=Nc1ccccc1`, the Potency result in assay [1], in assay [2], in assay [3], in [7], in assay [4] and in assay [8] was “inactive” in each case. Further, the Potency entry in [9] and in assay [6] was “inactive” in each case. The result in [5] was inactive.
`O=[N+]([O-])c1ccccc1-c1ccccc1`: the Potency entry in assay [1], in [2], in [3], in [7], in [4] and in assay [8] was “inactive” each time. For the same compound, the Potency result in [9] and in assay [6] was “inactive” throughout. Also, the outcome in assay [5] was inactive.
Turning to `CC(=O)C(Cl)C(=O)N(C)C` (stereo unspecified), the Potency entry in assay [1], in assay [2], in [3], in assay [7], in assay [4] and in assay [8] was “inactive” in each case. Further, the Potency result in [9] and in assay [6] was “inactive” each time. The result in assay [5] was inactive.
Take `CCCCCCCc1ccc(O)cc1`: the Potency result in assay [1], in assay [3], in assay [7], in assay [8] and in [9] was “inactive” throughout. Moreover, in assay [2], the Potency is 21.7 µM (active). Further, the call in assay [5] was inactive.
On to `Nc1nc(N)c(N)c(N)n1`, for which the Potency in assay [1] was 7.74 µM (active); in [9] it was 39.1 µM (active). The Potency entry in assay [2], in assay [3], in assay [7], in [4], in [8] and in assay [6] was “inactive” each time.
Consider `N#CSCc1ccccc1`, for which the Potency entry in assay [1], in assay [2], in assay [3], in assay [7], in assay [4] and in [8] was “inactive” each time. Further, the Potency entry in [9] and in assay [6] was “inactive” each time. For the same compound, the outcome in assay [5] was inactive.
On to `CC(C)N(C(=O)CCl)c1ccccc1`, for which the Potency result in [1], in [10], in [4], in [8] and in [9] was “inactive” each time. In addition, the Potency in [3] is 61.1 µM (active) and 48.6 µM (active); in assay [6] it was 27.3 µM (active). Also, the call in [5] was inactive.
`CC(C)C(Nc1ccc(C(F)(F)F)cc1Cl)C(=O)OC(C#N)c1cccc(Oc2ccccc2)c1` (stereo unspecified): the Potency result in assay [1], in assay [3], in assay [7] and in assay [6] was “inactive” each time. Further, the outcome in [5] was inactive.
For `CN`, the Potency entry in [1], in assay [3], in assay [7], in assay [4], in assay [8] and in assay [9] was “inactive” each time. In addition, in assay [6], the Potency entry was “inactive”. For the same compound, in assay [5], the outcome was inactive.
